Compound activity as filed in PubChem BioAssay.
KB-V1 MDR tox: KB-V1 MDR subline cytotoxicity. 400,000 compounds, 3.4% hits. KB-V1 MDR cells viability, CellTiter-Glo, 72 h. Potency, µM (series often up to 46.1 µM), usual class: cytotoxic. AID 1347076; further: on the % scale 0 is the no-effect control and ±100 the full control effect; nearly all actives have a fitted effect of over 60% in size
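Following 72 h at 37 degrees C with compound, KB-V1 cell viability was read by CellTiter-Glo luminescence, medium being phenol-red-free DMEM plus 10% FBS; concentration-response parameters came from normalized, curve-fitted qHTS data.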
MCF10A rereplic: induces DNA re-replication in MCF 10a normal breast cells; MCF 10A DNA re-replication, Hoechst nuclear intensity, 48 h; Potency, µM (titrated, usually from 46.1 µM), inactives show at the highest dose activity, positive = re-replication, hits mostly activators; 350,000 compounds, 2.9% hits; further: % of control where 0% means no effect; nearly all actives have a fitted effect of over 50% in size
KB-3-1 cytotox: kills parental KB-3-1 adenocarcinoma cells. Potency, µM (top dose mostly 46.1 µM), hits mostly cytotoxic. 400,000 compounds, 1.4% hits. KB-3-1 viability, CellTiter-Glo ATP luminescence, 72 h; further: on the % scale 0 is the no-effect control and ±100 the full control effect; nearly all actives have a fitted effect of over 60% in size
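Using CellTiter-Glo luminescence, growth of non-resistant KB-3-1 adenocarcinoma cells is assessed 72 h after pin-tool compound addition at 37 °C. Normalized responses across the concentration series yield fitted curves.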
SW480 rereplic: DNA re-replication induction in SW480 cells | 340,000 compounds, 1.8% hits | SW480 DNA re-replication, Hoechst DNA content imaging, 48 h | Potency, µM (top dose mostly 46.1 µM), for the others: at the highest dose re-replication activation, most hits filed as activators | AID 624297; further: % of control where 0% means no effect; nearly all actives have a fitted effect of over 55% in size
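DNA re-replication was detected as more nuclei of elevated Hoechst intensity after 48 hr exposure to compound (23 nL pinned per well of 250 cells).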
HT1080-NT tox: kills 2HG-producing HT-1080-NT fibrosarcoma cells | HT-1080-NT fibrosarcoma viability, CellTiter-Glo ATP luminescence, 48 h | Potency, µM (highest dose often 46.1 µM), inactives show top-dose activity, negative = less viability, hits mostly cytotoxic | 360,000 compounds, 1.6% hits | AID 686970;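 further: NT is the 2HG producing partner of a matched IDH1 knockdown line; 0% = DMSO-treated cells and -100% = media-only wells without cells; nearly all actives have a fitted effect of over 55% in size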
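Fibrosarcoma NT cells, 750 per well in 5% FBS RPMI, were exposed to compound for 48 hours. Viability: CellTiter-Glo luminescence.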
HT1080 IDH1KD tx: toxicity to HT-1080 IDH1 knockdown cells (counter line); 360,000 compounds, 2% hits; HT-1080 IDH1 knockdown viability, ATP luminescence, 48 h; Potency, µM (doses to about 46.1 µM), for inactives: at the top dose activity, negative = toxicity, hits mostly cytotoxic;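 further: 0% = DMSO wells and -100% = cell-free medium wells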
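Luminescent ATP read-out (CellTiter-Glo, 10 min at room temperature) after 48 h compound exposure at 37 °C gave viability of IDH1-knockdown HT-1080 cells. Activity was normalised to DMSO and cell-free wells, then fitted as concentration-response curves.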
The depositor's hits bear a star; i = inactive; ? = inconclusive; . = no result shown; ! = a repeat was not active; [ ] = another dose, or the depositor's remark. Most compounds without a hit are left out; they make up all but 8% or so of the library. The call rests on the fitted dose curve; in most records, active means well fitted curve in the direction sought with a large enough effect; inconclusive means small, poorly fitted or top-dose-only effect, or another doubt; inactive means no such curve, though single readings can be large; an effect the other way counts as inactive or inconclusive. Potency means the concentration at half of the fitted maximal effect.

SMILES	KB-V1 MDR tox	MCF10A rereplic	KB-3-1 cytotox	SW480 rereplic	HT1080-NT tox	HT1080 IDH1KD tx
COCCNC(=O)c1cc(-c2ccccc2OC)on1	?	?	9.2µM*	?	?	-24.2%
Cc1ccc(NS(=O)(=O)c2ccc(NC(=O)c3cccs3)cc2)c(C)c1	i	?	i	18.1%	-28.3%	-21.3%
O=c1c(Br)ccc(Br)cc1Br	i	?	6.51µM*	?	3.66µM*	5.17µM*
Cc1cccc(-c2nc3cc(NC(=O)C4CCCO4)ccc3o2)c1 (stereo not drawn)	13µM*	-56.2%	i	-59.2%	-14.5%	-2.7%
c1nc(NCc2ccc3c(c2)OCO3)c2cc(-c3ccc4c(c3)OCCO4)ccc2n1	i	9.2µM*	i	0.8%[9.22 µM]	.	.
COC(=O)c1sc2cnccc2c1N	?	17.5%	i	?	-8.1%	?
Cc1cccc(C)c1NC(=O)CN(C)CC(=O)Nc1ccc(F)c(Cl)c1	14.6µM*	-1.0%	i	-1.6%	-1.8%	-16.7%
CCn1ncc(C2=NOC(C(=O)NCC(C)C)C2)c1C (stereo not drawn)	i	-0.1%	i	-2.7%	22.1%	10.7%
Cc1cc(NC(=O)/C=C/c2ccccc2Cl)n(-c2nc3ccccc3[nH]2)n1	?	16.4µM*	?	?	?	-26.0%
CCOCCOC(=O)C1=C(C)NC2=C(C(=O)CC(c3cccs3)C2)C1c1ccsc1 (stereo not drawn)	20.6µM*	-0.5%	i	1.8%	?	-28.1%
O=C(N/N=C/c1ccccn1)c1cc(-c2ccccc2)nc2ccccc12	i	?	i	?	0.0%	-19.4%
CCOC(=O)c1ccc(NC(=O)Nc2ccc(Cl)cn2)cc1	i	0.2%	i	15.9%	28.2%	19.5%
Cc1cc(N/N=C/c2ccc(N(C)C)cc2)nc(NCc2ccccc2)n1	i	8.2µM*	i	20.6µM*	7.6%	8.1%
O=C(CCCc1nc2ccccc2s1)N1CCN(S(=O)(=O)c2cccs2)CC1	23.1µM*	?	i	7.4%	-0.1%	-2.8%
COc1ccc(-c2nc(NC(=O)C3CC(=O)N(c4ccc5c(c4)OCCO5)C3)sc2C)cc1 (stereo not drawn)	?	3.26µM*	13µM*!	4.11µM*	?	?
CCOC(=O)c1cnc(Nc2nc3ccccc3o2)nc1CSC(=S)N(CC)CC	?	?	1.3µM*	?	7.9%	7.9%
CCC(C)NS(=O)(=O)c1ccc(NS(=O)(=O)c2ccccc2[N+](=O)[O-])cc1 (stereo not drawn)	i	?	i	-52.8%	-0.2%	-2.7%
O=C(c1ccc2nccnc2c1)N1CCCC(Nc2ccc(F)c(F)c2)C1 (stereo not drawn)	i	0.5%	i	?	24.3%	11.8%
OCCN(CCO)c1nc(N2CCCCC2)c2nc(N(CCO)CCO)nc(N3CCCCC3)c2n1	.	6.99µM*	.	11.6µM*!	?	-26.1%
COc1ccc(-c2oc3cccnc3c2/C=C/c2ccc(OC)c(OC)c2)cc1	i	?	i	1.64µM*	-11.7%	-5.8%
O=C(CCC(=O)Nc1ccccc1Cl)NNC(=O)Nc1cccc([N+](=O)[O-])c1	i	1.7%	i	7.4%	-4.0%	7.4%
Cc1ccccc1CSc1nnc(-c2ccco2)n1Cc1ccco1	i	?	i	-1.0%	6.5%	-5.3%
COc1ccc(CCC(=O)NNC(=O)c2cccs2)cc1	i	13.0%	i	-7.0%	-17.4%[9.24 µM]	8.0%
CC(C)N(C(=O)CSc1nc2ccccc2n1Cc1ccc(F)cc1)C(C)C	?	21.6%	?	4.3%	-25.8%	?
CC(C)(C)OC(=O)C[C@H]1C/C=C\C[C@@H](CC(=O)N[C@@H](CO)Cc2ccccc2)C(=O)N2CCC[C@H]2COC1=O	i	?	i	0.1%	-5.4%	-0.1%
SMILES	KB-V1 MDR tox	MCF10A rereplic	KB-3-1 cytotox	SW480 rereplic	HT1080-NT tox	HT1080 IDH1KD tx
COCCN1CCC(CNCc2cn[nH]c2-c2ccc(C)c(C)c2)C1 (stereo not drawn)	?	1.8%	i	-9.1%	-17.5%	-13.5%
CCOCCOC(=O)c1[nH]c2c(c1C)C(=O)CC(c1cccs1)C2 (stereo not drawn)	1.16µM*	?	0.92µM*	1.16µM*	0.461µM*	0.461µM*
O=C1COc2cccnc2N1	i	-1.5%	i	-5.0%	-1.3%	-8.2%
CCOc1cc(NC(=S)Nc2cccc(C)c2)c(OCC)cc1NC(=O)CC(C)C	3.26µM*	11.1%	i	20.8%	?	-5.4%
O=C(CC1CCCCC1)Nc1nc2ccccc2s1	i	-5.4%	i	-1.5%	-3.0%	6.8%
O=C(NCc1ccccn1)c1cc(-c2ccc(Br)cc2)nc2ccccc12	2.59µM*	?	i	-9.7%	9.4%	12.4%
O=C(CSc1n[nH]c(=O)n1C1CC1)Nc1cc(Cl)ccc1Oc1ccccc1	16.4µM*	?	i	-8.3%	-22.1%	-18.6%
CCOC(=O)c1cc(-c2ccccc2)sc1NC(=S)Nc1cccc(C)n1	i	?	i	-3.7%	9.9%	6.2%
CCC(C)NC(=O)c1ccc2nc(Cc3ccc(OC)cc3)oc2c1 (stereo not drawn)	i	-1.9%	i	-0.6%	2.5%	-2.7%
O=C1CCC/C1=C\c1ccccc1	i	-0.9%	i	-0.6%	-1.7%	4.4%
COc1cc2c(C(=O)N3CCN(c4cccc(Cl)c4)CC3)cn(C)c(=O)c2cc1OC	?	?	?	?	?	11.6µM*
Cc1ccc2nc(C)cc(Nc3ccc([N+](=O)[O-])cc3)c2c1	i	2.91µM*	?	9.2µM*	-13.0%	?
CCSc1nnc(NC(=O)CSc2nnc(CNC(=O)c3cc(OC)c(OC)c(OC)c3)o2)s1	i	1.2%	i	-4.0%	?	15.1%
CN(C)c1cc[n+](CC(=O)Nc2ccc(Cl)c([N+](=O)[O-])c2)cc1	i	?	6.51µM*	3.1%	-20.7%	?
COC(=O)c1ccc2c(c1)C(C)(C)C(/C=C/c1ccc(O)cc1)=[N+]2C	6.31µM*	7.08µM*	?	6.31µM*	5.01µM*	2.82µM*
Cc1nn2c(N3CCOCC3)cc(C(C)C)nc2c1-c1ccccc1	i	-1.2%	i	-6.2%	5.5%	10.9%
COc1ccc(-c2cc(C(=O)Nc3ccc(S(N)(=O)=O)cc3)c3ccccc3n2)cc1OC	i	8.2µM*	i	5.8µM*	-22.0%	?
CCN1CCN(C(c2ccccn2)c2c(NC(=O)c3ccccc3)sc(C)c2C)CC1 (stereo not drawn)	?	?	?	10.9%	-29.6%	-23.0%
CCOC(=O)C1=C(N)n2c(s/c(=C\c3ccncc3)c2=O)=C(C(=O)OCC)C1c1ccncc1 (stereo not drawn)	i	6.0%	i	1.5%	1.4%	-5.7%
